According to PubChem BioAssay AID1863 (Southern Research Specialized Biocontainment Screening …, 2009):
About 480 (0.16%) of roughly 300,000 compounds were called active.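 The calls were made as follows: active = inhibition over 29.93%, a cutoff 3 SD above the screen mean, later confirmed by dose response; inconclusive = inhibition over 29.93% but no dose response follow-up; inactive = inhibition at most 29.93% or unconfirmed.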 The list is a sample of the results. Measured potencies and affinities stand elsewhere.

Assay: PhoP-dependent GFP reporter repression – Salmonella Typhimurium, primary screen (AID 1863);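 also: 0% = low Mg2+ inducing control and 100% = high Mg2+ repressing control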
Settings: S. Typhimurium PhoP-regulated promoter GFP reporter, 4 h; at 50 µM; active compounds read high

inhibition, inactive:
COc1cc(/C=N/N=C(N)N)ccc1OCc1ccc(Cl)cc1 2.42%
NC(N)=N/N=C/c1ccc(OCc2ccccc2)cc1 17.1%
NC(N)=N/N=C/c1ccc(OCc2ccccc2)c(OCc2ccccc2)c1 10.4%
NC(N)=N/N=C/c1ccc(OCc2ccc(Cl)cc2Cl)cc1 -0.84%
CCn1ncc(Cl)c1C(=O)NC(=S)Nc1c(C)cc(C)cc1[N+](=O)[O-] 8.05%
CC(=O)c1cccc(NC(=O)CCCNC(=O)c2ccc(Cl)cc2)c1 0.5%
O=C(O)[C@@H]1CSC2c3ccccc3C(=O)N21 (stereo partly specified) -0.36%
CSCC[C@H](NC(=O)Nc1ccc(Oc2ccccc2)cc1)C(=O)O 0.47%
COC(=O)CSc1nc(N)c(C#N)c(CC(C)C)c1C#N -5.81%
Cc1ccc(NS(=O)(=O)c2ccc3c(c2)NC(=O)CCS3)cc1F 4.54%
COc1ccc(NC(=O)C/C(C)=N/NC(=O)c2cccs2)c([N+](=O)[O-])c1 6.98%
Oc1ccccc1C(Nc1nccs1)c1ccc2cccnc2c1O (stereo unspecified) 1.53%
COc1ccccc1NC(c1cccnc1)c1ccc2cccnc2c1O (stereo unspecified) 24.8%
Oc1c(C(Nc2cccc(C(F)(F)F)c2)c2cccnc2)ccc2cccnc12 (stereo unspecified) 69.6%
Cc1ccc2ccc(C(Nc3ccccn3)c3ccccc3)c(O)c2n1 (stereo unspecified) 26.2%
O=C(Cc1cccs1)NCc1ccncc1 20.6%
CC1(C)CCC/C(=C\c2ccccc2)C1=O -2.34%
O=S(=O)(/N=C(/NNS(=O)(=O)c1ccccc1)c1ccccc1)c1ccccc1 -3.53%
CCN(CC)CCN(C)c1ccc(N2C(=O)C3CC=CCC3C2=O)cc1[N+](=O)[O-] (stereo unspecified) -7.43%
Oc1ccc(Nc2nc(NCC3CCCO3)c3ccccc3n2)cc1 (stereo unspecified) -10.2%
Oc1ccccc1Nc1nc(NCC2CCCO2)c2ccccc2n1 (stereo unspecified) 13.1%
c1ccc(Nc2nc(NCC3CCCO3)c3ccccc3n2)cc1 (stereo unspecified) -1.89%
COc1ccc(Nc2nc(NCC3CCCO3)c3ccccc3n2)c(OC)c1 (stereo unspecified) 0.13%
COCCOCC(O)CN1CCN(c2ccccc2)CC1 (stereo unspecified) 4.06%
COc1ccccc1-c1noc(-c2ccccc2C(=O)NCC2CCCO2)n1 (stereo unspecified) -3.19%
O=C(O)c1cccc(Nc2c3ccccc3nc3ccccc23)c1 10.2%
CCOc1ccc(Nc2nc(N)c3ccccc3n2)cc1 29.9%
COc1ccc(Nc2c3ccccc3nc3ccccc23)cc1 -2.51%
Cc1ccc2nc3c(c(Nc4ccccc4)c2c1)CCC3 21.7%
COc1ccc(Nc2c3c(nc4ccccc24)CCC3)cc1 12.7%
Fc1cccc(Nc2c3c(nc4ccccc24)CCC3)c1 6.97%
c1ccc(Nc2c3c(nc4ccccc24)CCC3)cc1 20.2%
Cc1cc(Nc2cccc(O)c2)c2ccccc2n1 13.6%
Nc1n[nH]c(N)c1N=Nc1ccccc1F -3.09%
CCC(=O)Nc1ccc(C(=O)CSc2nc(N)cc(N)n2)cc1 4.88%
CS(=O)(=O)N1CCN(c2ccccc2NC(=O)c2cccnc2)CC1 -0.66%
CC(C)CCNC(=O)c1c(CSc2ccccc2)noc1C(=O)NCc1ccccc1 -1.54%
Cc1cc(-c2nnc(SCC(=O)Nc3ccc(F)cc3F)n2N)n[nH]1 -6.5%
COc1ccc(S(=O)(=O)N2CCC(C(=O)Nc3c(F)cccc3F)CC2)cc1 14.7%
Cn1c(=O)[nH]c(=O)c2c1nc(CN1CCN(c3ccc(F)cc3)CC1)n2CCCc1ccccc1 -9.74%
CO[C@@]12[C@H](COC(N)=O)C3=C(C(=O)C(C)=C(N)C3=O)N1C[C@@H]1N[C@@H]12 17.4%
COc1ccc(C(=O)N2CCN(c3ncccn3)CC2)cc1 6.73%
COc1ccc(-n2c(SCc3cccnc3)nc3c(c2=O)SCC3)cc1OC -5.3%
Cc1ccccc1OCC(=O)NCC(=O)N/N=C/c1cccc([N+](=O)[O-])c1 -0.52%
CCS(=O)(=O)Nc1c(C)n(C)n(-c2ccccc2)c1=O -5.83%
NS(=O)(=O)c1ccc(CNC(=O)c2cc(-c3cccnc3)nc3ccc(Br)cc23)cc1 -5.23%
Cc1ccccc1N1CCN(C2CCCN(C(=O)c3ccccn3)C2)CC1 (stereo unspecified) -6.14%
CCn1cc(S(=O)(=O)c2ccc(OC)cc2)c(=O)c2cc(F)c(N3CCN(C)CC3)cc21 -6.69%
CCn1cc(C(=O)O)c(=O)c2cc(F)c(N3CCN(S(=O)(=O)c4ccc(NC(=O)OC)cc4)CC3)cc21 -9.02%
Cc1cccc(C(=O)NC(=S)N2CCN(C(=S)NC(=O)c3cccc(C)c3)CC2)c1 12.1%
C=CCCCCCCCCC(=O)N1CCN(c2cc3c(cc2F)c(=O)c(C(=O)O)cn3CC)CC1 11.3%
CCn1cc(C(=O)O)c(=O)c2cc(F)c(N3CCN(S(=O)(=O)c4ccc(Br)cc4)CC3)cc21 3.63%
CCn1cc(C(=O)O)c(=O)c2cc(F)c(N3CCN(C(=S)NC(=O)c4cc(OC)cc(OC)c4)CC3)cc21 23.2%
CCn1cc(C(=O)O)c(=O)c2cnc(N3CCN(C(=S)NC(=O)c4ccc(OC)cc4)CC3)nc21 1.6%
CCc1sc(C(=O)Nc2cccnc2)cc1Br -5.61%
COc1ccc2[nH]cc(CCNC(=O)c3ccc4ccccc4n3)c2c1 -0.1%
CCC(=O)N1CCc2cc(Br)cc(S(=O)(=O)N3CCC(C(=O)NC(C)C)CC3)c21 3.79%
CNc1cc(CSC)nc(SCc2ccc(Cl)c(Cl)c2)n1 -2.03%
O=C(c1ccc2ncsc2c1)N1CCCCC1 0.96%
O=C(O)CCSc1nc2ccccc2n1Cc1ccccc1 -0.57%
NC(=O)CN(c1ccc([N+](=O)[O-])cc1)S(=O)(=O)c1ccccc1 10%
CN(C)C(=O)/C(C#N)=C\c1cc(Br)c(Sc2ccc(Cl)cc2)o1 2.32%
Cc1nc2c(C)cccn2c(=O)c1NC(=O)c1ccco1 6.47%
CCNC(=O)CN1C(=O)NC2(CCOc3ccccc32)C1=O (stereo unspecified) -2.64%
CCn1cc(C(=O)O)c(=O)c2cnc(N3CCN(C(=S)NC(=O)c4ccccc4)CC3)nc21 18.2%
CCn1cc(C(=O)NCc2cccc(F)c2)c(=O)c2cc(F)c(N3CCN(C(=O)c4ccco4)CC3)cc21 12.3%
CCn1cc(C(=O)O)c(=O)c2cnc(N3CCN(C(=S)NC(=O)c4ccc(Cl)cc4)CC3)nc21 30.7%
CCn1cc(C(=O)N/N=C(/C)c2ccc(F)cc2)c(=O)c2cc(F)c(N3CCCC3)cc21 -8.17%
Cc1c(Cl)cccc1NC(=S)N1CCOCC1 -2.07%
O=C(Nc1c2c(nn1-c1cccc(Cl)c1)CS(=O)(=O)C2)C1CC1 -4.19%
CCNC(=S)Nc1ccc(-c2nc3ccccc3[nH]2)cc1 -10.4%
COc1ccc(NC(=O)c2cn3c(nc4ccccc43)c(C#N)c2C)cc1 -3.66%
CC1CCN(S(=O)(=O)c2ccc3c(c2)c(=O)c(C(=O)N2CCOCC2)cn3C)CC1 -0.29%
Cc1c(CC(=O)N[C@@H](C)C(=O)O)c(=O)oc2c(C)c3occ(-c4ccccc4)c3cc12 9.42%
C=CCN(Cc1nc(-c2ccccc2)no1)C(=O)c1ccc2c(c1)OCO2 1.88%
O=[N+]([O-])c1ccc(/C=N/NC(=S)Nc2ccccc2)o1 18.4%
O=C(/C=C/c1cccc([N+](=O)[O-])c1)NCCSCc1cccc(Cl)c1 -1.04%
CCn1cc(C(=O)O)c(=O)c2cnc(N3CCN(C(=S)NC(=O)c4ccc(F)c(F)c4)CC3)nc21 7.64%
CCCCCCCCCC(=O)N1CCN(c2cc3c(cc2F)c(=O)c(C(=O)O)cn3CC)CC1 6.32%
CCOC(=O)c1sc(N)c(C#N)c1CSc1nnc(C2CC2)n1N 0.84%
COc1cccc2c1OC[C@@H](CO)[C@H]2N(C)C(=O)Nc1ccc(Cl)cc1 -5.57%
CO[C@@]1(NC(=O)CSCC#N)C(=O)N2C(C(=O)O)=C(CSc3nnnn3C)CS[C@@H]21 2.92%
Cn1nnnc1SCC1=C(C(=O)O)N2C(=O)C(NC(=O)C3CC3c3ccccc3)C2SC1 (stereo unspecified) 5.81%
COC(=O)C(C)Oc1cc(OC(C)C(=O)OC)c2c(-c3ccccc3)cc(=O)oc2c1 (stereo unspecified) -1.83%
c1ccc(-c2ccccn2)nc1 1.51%
c1ccc(-c2ccc(-c3ccccn3)nn2)nc1 17.9%
C[C@H](NC(=O)C1CC(=O)N(c2ccc3c(c2)OCCO3)C1)C(=O)NC1CCCC1 (stereo partly specified) -3.6%
CCN(CC)C(=O)COc1ccc(N(C)S(=O)(=O)c2ccc(NC(C)=O)cc2)cc1 -5.37%
COc1cc(-c2nc(N)n[nH]2)cc(OC)c1OC -10.2%
COc1cc(Nc2ncnc(N)n2)cc(OC)c1OC -3.05%
COc1cccc(OCCNc2cc(Cl)ccc2[N+](=O)[O-])c1 6.62%
